The whole screen tested about 290,000 compounds, of which about 27,000 (9.3%) were called active. Cut-off read from the data, not from the text of the source: active = inhibition mostly above about 28% (no sharp cut-off); inactive = mostly below about 43%. The list comes from a sample in which actives are over-represented; it also holds similar structures and randomly drawn compounds. Where a SMILES comes first, the peptide text is derived from it. The star is where a group is joined. OPac = O=C(CO*)c1ccccc1; Bz = O=C(c1ccccc1)*

This assay in a line: A qHTS for Small Molecule Inhibitors of Shiga Toxin. Note: 0% is about no effect. Conditions: Vero cells, Shiga toxin protein synthesis inhibition reporter; at 38.7 µM, stronger effect = higher value. On the technique in general: In qHTS, concentration-response curves come from the screen itself.
Take `COc1ccc(F)cc1S(=O)(=O)Nc1ccc2c(c1)OCO2`: the inhibition (as a rule, the drop in the measured response relative to a control, in per cent) is -6.49% (inactive). For the molecule `Cc1cc2c(s1)c1cnn(Cc3c(F)cccc3Cl)c(=O)c1n2C`, the inhibition was 12.5% (inactive). Take `CCCCN(C)CCCNC(=O)c1cc(-c2cccs2)nc2ccccc12`: the inhibition was -4.77% (inactive). `CC(C)NC(=O)C(c1ccc(F)cc1)N(C(=O)CCC(=O)Nc1ccccn1)c1ccccc1F` (centres undefined): the inhibition was -8.5% (inactive).

On to `CCOC(=O)c1ccc(-n2c(CCC(=O)O)ccc2-c2ccccc2)cc1`, for which the inhibition was 1.31% (inactive). Regarding `CCC(C)N1C(=O)S/C(=C/c2ccc(Sc3nc4ccccc4[nH]3)o2)C1=O` (centres undefined), the inhibition was 11.8% (inactive). Regarding `CCCc1ccc(OCC(O)CN2CCN(C(=O)OCC)CC2)cc1` (centres undefined), the inhibition was -4.04% (inactive). Take `Nc1nc(NCC2CCCO2)nc(Nc2ccccc2F)c1[N+](=O)[O-]` (centres undefined): the inhibition was 3.33% (inactive). As to `CC1CC(C)CN(c2ccc(S(=O)(=O)N3CCOCC3)cc2)C1` (centres undefined), the inhibition was 13.9% (inactive). `CC(C)OC(=O)c1ccc(COc2ccc3ccc(=O)oc3c2)o1`: the inhibition is 56.4% (active). Consider `O=C(NCc1nnc(SCC(=O)N2CCCCCC2)o1)c1ccc(F)cc1`, for which the inhibition is -3.11% (inactive). In the case of `CS(=O)(=O)c1ccccc1C(=O)Nc1ccc2sccc2c1`, the inhibition is -5.25% (inactive). The result for `O=C(O)C1=NN(c2c(F)c(F)cc(F)c2F)C(=O)CC1` reads -10.3% (inactive); that for `O=C(O)c1cccc2c1C(=O)N(C1CCCC1)C2`, -4.27% (inactive). Consider `Cc1ccc(/C(N)=N/OC(=O)COc2ccc(Cl)c(C)c2)cc1`, for which the inhibition was 21.4% (inactive).

As for `COc1ccccc1CN1CCNC(=O)C1CC(=O)N(C)CC1CCOCC1` (centres undefined), the inhibition is -2.77% (inactive). As to `O=C(N/N=C/C=C/c1ccco1)c1cccs1`, the inhibition was 104% (active). Next, `Cc1ccccc1C(=O)Nc1ccc(N2CCCCCC2)cc1`: 36.6% (inactive); `CC(=O)OCc1cc2cc(C)ccc2[nH]c1=O`: -8.28% (inactive).

For the molecule `CC(=O)NC(CC(=O)O)c1ccc(F)cc1` (centres undefined), the inhibition is -5.08% (inactive). As to `COC(=O)[C@H](Cc1ccccc1)NC(=O)[C@@H]1C[C@H]1[C@@H](NC(=O)OCc1ccccc1)c1ccccc1`, the inhibition is -13% (inactive). For the molecule `Cc1cccc2nc(CNc3ccc(F)cc3)cn12`, the inhibition was 66.5% (active). Take `Cc1cccc(C(=O)c2cccc(C)c2)c1`: the inhibition is 43.6% (inactive). For the molecule `CCn1c(=O)c(=O)[nH]c2c(=O)oc3ccc(S(=O)(=O)Nc4ccc(OC)cc4)cc3c21`, the inhibition is -7.69% (inactive). With `CCCc1ccc(OCC(=O)NNC(=S)NC(=O)c2ccco2)cc1`, the inhibition is -7.48% (inactive). Consider `CCOc1ccccc1-c1cc(C(=O)N/N=C(\C)c2cccnc2)c2ccccc2n1`, for which the inhibition is -30.4% (inactive). Regarding `O=C(Nc1ccc(F)cc1)c1cc2c(s1)CCCC2`, the inhibition was 127% (active). Next, `Cc1cc2cc3c(cc2nc1SCC(=O)Nc1c(C)cccc1C)CCC3`: -6.77% (inactive); `COc1ccc(N2CCN(C(=O)CSc3nc4cc(OC)c(OC)cc4cc3C#N)CC2)cc1`: 18.6% (inactive).

With `CN(C)CCCNC(=O)c1cc(C(=O)Cc2ccc(Cl)cc2)c[nH]1`, the inhibition is -5.52% (inactive).

In the case of `COc1ccc(N2CCN(C(=S)Nc3ccc(S(N)(=O)=O)cc3)CC2)cc1`, the inhibition is -17.7% (inactive). The result for `Cc1ccc(-c2nc(CS(=O)(=O)CC(=O)NCc3ccc4c(c3)OCO4)c(C)o2)cc1` reads -3.19% (inactive); that for `COc1ccc(N(C(=O)c2snc(C(N)=O)c2N)C(C(=O)NC2CCCC2)c2ccc(C)o2)c(OC)c1` (centres undefined), -6.03% (inactive); that for `Cc1cccc(C)c1NC(=O)COC(=O)c1ccccc1O`, -4.8% (inactive).

`CN(c1cccc(NC(=O)c2ccc(CN3CCc4ccccc4C3)cc2)c1)S(C)(=O)=O`: the inhibition was -12% (inactive). Consider `COc1ccc(-c2nc3c(c(SCC(=O)Nc4ccc(C(=O)O)cc4)n2)Cc2ccccc2O3)cc1`, for which the inhibition is 18.2% (inactive). With `COc1ccc(C(=O)NC2CC2)cc1OC1CCN(Cc2ccc(SC)cc2)CC1`, the inhibition was -0.345% (inactive). Regarding `CN(C)CCCN(C(=O)c1ccc(S(=O)(=O)N2CCCc3ccccc32)cc1)c1nc2ccc(F)cc2s1`, the inhibition is -2.08% (inactive). The result for `O=C(c1cc2nc(-c3ccccc3)cc(-c3ccccc3)n2n1)N1CCC2(CC1)OCCO2` reads 10.6% (inactive); that for `O=C1CCNCCN1[C@H](CO)Cc1ccccc1`, -8.58% (inactive); that for `Cc1cccc(-n2cc(CN3CCN(C(=O)c4ncn[nH]4)CC3)c(-c3cccc(F)c3)n2)c1`, 63.8% (active).

Take `CCN(CC)CCNCC(=O)Nc1ccc(Oc2ccccc2)cc1`: the inhibition is 3.13% (inactive). Next, `CCOc1ccc(C(C(=O)NC2CCCC2)N(C(=O)c2snc(C(N)=O)c2N)C2CCCC2)cc1` (centres undefined): 12.4% (inactive); `O=C1CCC([N+](=O)[O-])C(c2ccccc2Br)N1` (centres undefined): 4.29% (inactive). For `O=C(NCc1ccco1)C1(c2ccc(Cl)cc2)CCCC1`, the inhibition is -3.65% (inactive). In the case of `C=CCc1cccc2cc(C(=O)OCC)c(=O)oc12`, the inhibition was 2.24% (inactive). For the molecule `Oc1ccc(-c2c(-c3ccccc3)nn3c(C(F)(F)F)cc(C(F)(F)F)nc23)cc1`, the inhibition is -10.8% (inactive). Consider `Cc1nn2c(=O)cc(COC(=O)c3ccc(NC(=O)C(C)(C)C)cc3)nc2s1`, for which the inhibition is 35.5% (inactive). Next, `COc1cccc(-c2nc(CS(=O)(=O)CC(=O)NCCc3ccc(OC)c(OC)c3)c(C)o2)c1`: -8.6% (inactive); `CC(=O)NCCc1ccc(S(=O)(=O)Nc2ccc(C)c(S(=O)(=O)N3CCOCC3)c2)cc1`: -1.5% (inactive). Take `O=C(CNC(=O)c1ccccc1)NCC(=O)OCC(=O)c1ccccc1` (Bz-Gly-Gly-OPac): the inhibition was -5.66% (inactive). Consider `Cc1noc(NS(=O)(=O)c2ccc(N/C=C/C(=O)c3ccccc3)cc2)c1C`, for which the inhibition was 71.6% (active).

In the case of `Cn1c(-c2ccc(F)cc2)cnc1SCC(=O)NNC(=O)Cc1ccccc1`, the inhibition is 18.3% (inactive). For `COc1ccccc1CNC(=O)C1CCN(S(=O)(=O)c2ccc3c(c2)OCCO3)CC1`, the inhibition was -11.4% (inactive).

Regarding `Cn1cccc1C(=O)N1CCc2ccccc2C1`, the inhibition was 36.9% (inactive). `Nc1nc(Nc2ccccc2F)nc(NC2CCCCC2)c1[N+](=O)[O-]`: the inhibition was 2.97% (inactive).

On to `CCOC(=O)/C(C#N)=C/c1cn(CCC(=O)O)nc1-c1ccc(Br)cc1`, for which the inhibition is 2.95% (inactive). For `O=C(Nc1nc2ccccc2s1)c1ccc2c(c1)OCO2`, the inhibition is 39.2% (active). For the molecule `Cc1ccccc1C1=NC(C(F)(F)F)(C(F)(F)F)c2c(n(-c3ccc(F)cc3)c(=O)[nH]c2=O)N1`, the inhibition is 2.62% (inactive). For `COC(=O)c1ccc(C(=O)OC)c(NC(=S)N2CCCCC2)c1`, the inhibition is 12.8% (inactive). As for `Cc1nc(C(=O)NCc2ccccc2)sc1C1(C)CC(c2cccnc2)=NO1` (centres undefined), the inhibition was -4.88% (inactive).

For the molecule `CCOC(=O)c1sc(NC(=O)c2sc(C)nc2C)nc1C`, the inhibition is 30.3% (inactive). Regarding `O=C(NCCc1c[nH]c2ccccc12)c1cc2ccccc2oc1=O`, the inhibition is 121% (active). Consider `Cc1ccc2cc(CCNC(=O)c3c(-c4ccccc4Cl)noc3C)c(=O)[nH]c2c1`, for which the inhibition is -3.3% (inactive). Consider `Cc1cccc(NC(=S)N2CCCC(c3nc4ccccc4[nH]3)C2)c1` (centres undefined), for which the inhibition was -11.2% (inactive). Consider `CN(CC(=O)Nc1ccc(N2CCOCC2)cc1)CC(=O)Nc1ccccc1[N+](=O)[O-]`, for which the inhibition is -10.3% (inactive). For the molecule `Cc1cc(Nc2ccccc2)n(C(=O)c2ccc(N)cc2)n1`, the inhibition was 47.2% (active). Turning to `Cc1ccc(-c2ccc(/C=N/NC(=O)CN3CCOCC3)o2)cc1[N+](=O)[O-]`, the inhibition was -4.74% (inactive). Next, `CC(=O)Nc1ccc(S(=O)(=O)Nc2nc(-c3ccc(C(C)(C)C)cc3)cs2)cc1`: -13.5% (inactive); `CCOC(=O)C(C)n1cnc2c(nnn2-c2cccc(OC)c2)c1=O` (centres undefined): 41% (active); `CC(=O)c1cccc(NC(=S)N2CCCC2)c1`: 12.2% (inactive).

Consider `COc1ccccc1N1CCN(C(=O)CSc2nnc(-c3ccoc3C)o2)CC1`, for which the inhibition is 31.6% (inactive). Next, `O=C(CSc1ncn[nH]1)Nc1nc(-c2cccc([N+](=O)[O-])c2)cs1`: 8.25% (inactive); `O=C(c1cccs1)N1CCC(c2nc3ccccc3s2)CC1`: 18.9% (inactive); `NS(=O)(=O)c1ccc(NC(=S)NC(=O)c2cccnc2)cc1`: -16% (inactive). Regarding `CCCc1cc(=O)oc2c(C)c(OCC(=O)NCc3ccccn3)ccc12`, the inhibition was -5.37% (inactive). With `CC(=O)c1ccc(S(=O)(=O)N2CCC(Oc3ccc(-n4cnnn4)cc3)CC2)cc1`, the inhibition was -8.24% (inactive). In the case of `Cc1ccc(NC(=O)Cn2nc(C)c3ccccc3c2=O)c(C)c1`, the inhibition was 10.2% (inactive). Next, `COc1ccc(NC(=O)CCCC(=O)c2ccccc2)cc1`: 6.27% (inactive); `Cn1c(CN2CCOCC2)nc2cc(NC(=O)c3ccc(Cl)cc3)ccc21`: 69.5% (active); `CCOC(=O)CNc1nc(Cl)nc(Nc2ccccc2)n1`: 65.7% (active). As for `COc1cccc2cc(/C(C)=N/NC(=O)c3ccco3)oc12`, the inhibition was 32.4% (inactive). `Cc1ccc(NS(=O)(=O)c2ccc3c(c2)NC(=O)CO3)cc1`: the inhibition was -11.9% (inactive).

For the molecule `Cc1cc(OC(C)C(=O)Nc2ccc(S(=O)(=O)Nc3onc(C)c3C)cc2)cc(C)c1Cl` (centres undefined), the inhibition was -8.09% (inactive).

For `Cc1ccc(NC(=O)CSc2sc3c(O)cc(=O)[nH]c3c2C#N)cc1C`, the inhibition was -11.9% (inactive). On to `CC(OC(=O)c1ccccc1N1C(=O)C2C3CCC(C3)C2C1=O)C(=O)c1ccccc1` (centres undefined), for which the inhibition was 5.16% (inactive).

In the case of `CCc1ccc2nc3sc(C(=O)Nc4nnc(CC)s4)c(N)c3cc2c1`, the inhibition was 48.9% (active). Turning to `O=C(Nc1cccc2ccccc12)c1onc2c1CCCC2`, the inhibition was 80.7% (active). As to `O=C(Nc1nnc(S(=O)(=O)N2CCOCC2)s1)c1cccc(Br)c1`, the inhibition was 31.4% (active). In the case of `Cc1ccc(NS(=O)(=O)c2ccc3c(c2)n(C)c(=O)c(=O)n3C)c(C)c1`, the inhibition was -7.48% (inactive). On to `O=C(CC1NCCNC1=O)Nc1cc(Cl)cc(Cl)c1` (centres undefined), for which the inhibition is -12.8% (inactive). With `CC(C)(C)n1ncc2c(=O)n(Cc3ccc(Cl)cc3)cnc21`, the inhibition is 33.8% (inactive). The result for `CN(C)CCN(C(=O)C1=COCCO1)c1nc2ccc(Cl)cc2s1` reads 128% (active); that for `CC(=O)c1c(C)oc2ccc(NS(=O)(=O)c3ccccc3)cc12`, -6.31% (inactive).

The values are drawn from PubChem BioAssay AID2315 (National Center for Advancing Translational Sciences (NCATS), 2010).
